In the library only some 3.3% were active in any assay of this set; here they are far more common.
BoNT-F LC inh – BoNT/F light chain protease inhibitors, primary screen, biochemical, flow cytometry, MLPCN library. Botulinum neurotoxin type F light chain protease (Clostridium botulinum). AID 588497, 2011. inhibition, % at 10 µM. 360,000 compounds, 0.22% hits. Multiplex microsphere protease cleavage assay; in the data active = inhibition above about 35%, passing the limit was not always enough; inconclusive = no clear call, values can overlap the other calls; also: plate controls were buffer without enzyme for full effect and enzyme alone for no effect
PriA SSB inh – inhibitors of Klebsiella pneumoniae PriA binding to SSB C-terminal tail, primary screen, biochemical, AlphaScreen; 430,000 compounds, 0.6% hits; AlphaScreen SSBct-PriA binding, biotinylated peptide; inhibition, % at 33 µM; in the data active = inhibition mostly above about 37%, no sharp cut-off; inactive = mostly below about 20%;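 also: plate controls were negative control peptide for no effect and reference peptide for full effect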
MazF activator – activators of E. coli MazEF toxin-antitoxin RNase, primary screen, biochemical, fluorescence, uHTS; Endoribonuclease toxin MazF (Escherichia coli (strain K12)), P0AE70; FAM/BHQ RNA-DNA oligo cleavage fluorescence, 5 h; activation, % at 20 µM; 350,000 compounds, 0.32% hits; in the data active = activation above about 50%
BoNT-A LC inh2 – BoNT/A light chain protease inhibitors, primary screen, biochemical, flow cytometry, MLPCN library | Botulinum neurotoxin type A light chain protease (Clostridium botulinum A str. ATCC 3502) | inhibition, % at 10 µM | multiplex microsphere protease substrate cleavage | 360,000 compounds, 0.17% hits; also: plate controls were buffer without enzyme for full effect and enzyme alone for no effect
Anthrax LF inh2 – Bacillus anthracis LF protease inhibitors, primary screen, biochemical, multiplex microsphere, MLPCN library; Lethal factor (Bacillus anthracis), P15917; multiplex microsphere protease cleavage assay; inhibition, % at 10 µM; 360,000 compounds, 0.12% hits; AID 588501, 2011; also: plate controls were buffer without enzyme for full effect and enzyme alone for no effect
Autofluor counter – compound fluorescence in toxin protease inhibitor counterscreen; fluorescence intensity (concentration not given with the values); 360,000 compounds, 3.1% hits; compound autofluorescence counterscreen, microsphere flow cytometry; hits give high values; AID 624483; in the data active = fluorescence intensity above about 16000; inconclusive = no clear call, values can overlap the other calls
The depositor's hits bear a star; u = inconclusive; x = no result given. Rule as the data show it, unless noted: active = inhibition above about 30%; inconclusive = no clear call, values can overlap the other calls; inactive = below that.

SMILES	BoNT-F LC inh	PriA SSB inh	MazF activator	BoNT-A LC inh2	Anthrax LF inh2	Autofluor counter
COc1cc(CN2CCN(c3cccc(C)c3C)CC2)cc(Br)c1O	-9	33	2	u	-5	23780*
N#CC(c1cccc(C(F)(F)F)c1)(c1ncc(C(F)(F)F)cc1Cl)N1CCOCC1 (configuration not stated)	-2	-21	-13	0	-6	23108*
COCCNC(=O)NC[C@H](O)c1csc2ccccc12	x	-8	x	x	x	x
CCOc1ccc(-c2cn[nH]c2N)cc1	-4	-1	2	0	0	23738*
COc1ccc(-c2c(C#N)c(N)nc3c2CCCC3)cc1OC	1	-16	0	0	-1	16197*
COC(=O)c1ccc(Sc2ccc(C)cc2)c(N)c1	-5	-58	-4	-2	-1	24100*
O=[N+]([O-])c1ccccc1OCCCN1CCOCC1	-3	-19	1	-2	-2	23944*
Cc1nnc(NC(=O)C2CCCN2S(=O)(=O)c2ccc(Cl)cc2)s1 (configuration not stated)	-3	-8	6	-1	-7	4411
C=C(C)C1CC=C(C)/C(=N/NC(=O)COc2ccc(C)cc2)C1 (configuration not stated)	2	x	6	2	0	21182*
O=C(NNc1nc2c(Cl)cccc2s1)c1coc2ccccc2c1=O	x	4	x	x	x	x
COc1ccc(NC(=O)CSc2nc3ccccc3c(=O)n2CCNC(C)=O)cc1	-16	-5	0	-6	-14	12758
COc1cc(NC(=O)Cc2nn(C)c(=O)c3ccccc23)cc(OC)c1OC	-3	-21	4	u	-1	17080*
Cc1ccc(C(c2nc3ccccc3[nH]2)n2c(-c3ccccc3)nc3ccccc32)cc1 (configuration not stated)	-9	x	x	0	6	5351
Nc1c(C(=O)c2ccc(Cl)cc2)oc2ccccc12	-7	2	2	-1	-3	2088
O=C(Nc1ccccc1[N+](=O)[O-])C(=O)N1CCN(c2ccccc2F)CC1	x	36*	x	x	x	x
CCCC(=O)Nc1c2c(nn1-c1cccc(C)c1C)CS(=O)(=O)C2	-9	-10	-7	-2	2	3440
CCOn1c(-n2nc(C)cc2C)nc2ccccc2c1=O	-1	-10	5	-1	-2	20487*
CCCC(=O)Nc1ccc(S(=O)(=O)Nc2cc(OC)nc(OC)n2)cc1	u	-11	3	-3	-15	4283
CCOc1cc(C=NNC(N)=O)cc(Br)c1OCC(=O)Nc1ccccc1C	x	-5	x	x	x	x
COc1ccc(C(=O)CN2CCC(Cn3cnc4ccccc43)CC2)cc1	x	-5	x	x	x	x
CC(=O)COC(=O)CCc1nc2ccccc2[nH]c1=O	-16	-9	10	-2	-8	6760
CC(C)Cc1ccc(-c2csc(/C(C#N)=C\c3ccc(N(C)C)cc3)n2)cc1	x	-6	x	x	x	x
NC(=O)c1ccc(NC(=O)C2CCN(c3ccc(-c4ccccc4)nn3)CC2)cc1	x	-6	x	x	x	x
CC(C)(C)c1nc2sc3c(c2c(=O)o1)CCCC3	-15	-7	-3	0	0	3621
O=C(CSc1nnc2c(n1)[nH]c1ccccc12)Nc1ccc2c(c1)OCO2	0	-14	8	u	-3	21923*
SMILES	BoNT-F LC inh	PriA SSB inh	MazF activator	BoNT-A LC inh2	Anthrax LF inh2	Autofluor counter
Cc1ccc(C(=O)NC(Cc2c[nH]c3ccccc23)C(=O)O)cc1 (configuration not stated)	0	-1	-2	u	-2	20051*
COCC(C)NC(=O)c1cc(-c2cccs2)nc2c1c(C)nn2C1CCS(=O)(=O)C1 (configuration not stated)	x	-4	x	x	x	x
Cc1nnc(N2C(=O)C(O)=C(C(=O)c3ccco3)C2c2ccc(F)cc2)s1 (configuration not stated)	2	-6	2	1	5	4120
Cc1cccc(N=Nc2ccc(N(C)C)cc2)c1	0	55*	-7	-1	-5	5056
CN(C)S(=O)(=O)c1cccc(-c2cn3cc(Cl)ccc3n2)c1	-1	-1	2	-2	-2	17034*
CC(=O)N1CCC(=NNS(=O)(=O)c2cccc([N+](=O)[O-])c2)CC1	0	-2	53*	0	-14	9361
COc1ccc(CC(C)(O)CNS(=O)(=O)Cc2ccccc2Cl)cc1 (configuration not stated)	x	-6	x	x	x	x
O=C(Nc1ccccc1C(=O)N1CCOCC1)C1CCCO1 (configuration not stated)	6	-3	6	5	-4	19285*
Cc1onc(-c2c(F)cccc2Cl)c1C(=O)NCCCN1CCOCC1	1	-2	-5	u	2	20261*
c1ccc(Cn2nnc3c(N4CCc5ccccc5C4)ncnc32)cc1	8	-4	-1	4	1	20729*
COc1ccc(NC(=O)CC2SC(N=Nc3c(O)[nH]c4ccccc34)=NC2=O)cc1 (configuration not stated)	x	-1	x	x	x	x
O=C(CSc1nnc(CCc2nc3ccccc3s2)o1)NCCc1c[nH]c2ccccc12	x	5	x	x	x	x
CCOc1ccccc1NC(=O)Cn1nnc(C(=O)NCc2ccc3c(c2)OCO3)c1N	1	1	65*	0	-4	5777
O=C(c1ccno1)N1CCCC(Cc2nc(C3CC3)no2)C1 (configuration not stated)	x	-14	x	x	x	x
O=C(Cn1cnc2c(cnn2C2CCS(=O)(=O)C2)c1=O)c1ccc2c(c1)OCCO2 (configuration not stated)	x	-4	x	x	x	x
CN1C(=O)CC(N2CCN(C(=O)CN3CCCC3)CC2)C1=O (configuration not stated)	-6	-6	-3	-2	1	24470*
COc1ccc(C(=O)/C=C2\Sc3ccccc3N2C)cc1	6	-16	11	0	-8	3444
O=C(NC[C@@H](c1ccco1)N1CCOCC1)c1ccc2c(c1)OCO2	x	-19	x	x	x	x
c1cnc(-c2noc(C3CN(Cc4ccoc4)C3)n2)cn1	x	-2	x	x	x	x
COc1ccccc1-c1nnc(NC(=O)C2CCCN2S(=O)(=O)c2cccs2)o1 (configuration not stated)	-1	75*	-3	0	4	2911
CCC(=O)Nc1ccc(C(=O)CSc2nnc(-c3ccc(O)cc3)n2CC2CCCO2)cc1 (configuration not stated)	-1	-12	8	-1	-2	23574*
O=C(Nc1nc2c(s1)CCCC2)C1CCCN1C(=O)c1cccs1 (configuration not stated)	-1	-15	6	0	0	16410*
O=C(Nc1nnc(C2CCCO2)o1)c1cccc(Oc2ccccc2)c1 (configuration not stated)	x	74*	x	x	x	x
O=C(NCc1ccc(OCc2ccccc2)cc1)C1COCC(=O)N1Cc1ccccc1 (configuration not stated)	x	-14	x	x	x	x
Cc1cc(C)c(C(=O)c2ccc(C(=O)N3CCCCC3)cc2)c(C)c1	-7	-15	2	0	-2	6054
CCOC(=O)c1ccc(-c2ccc(/C=C(\C#N)C(=O)NCC3CCCO3)o2)cc1 (configuration not stated)	-2	0	-3	1	1	22009*
